# Results filed as inconclusive are left out. Entries that show only a call come without a potency. The source made the active and inactive calls. Unless noted, calls follow the shape of the full dose curve.
# Experiments:
# [1] = Primary qHTS for Huh7 cytotoxicity: counterscreen for inhibitors of MERS-S pseudotyped particle cell entry (AID 1479147); details: outcome: dose series up to 57.1 µM unless noted
# [2] = Primary qHTS for inhibitors of MERS-S pseudo-typed particle cell entry (AID 1479149); details: outcome: dose series up to 57.1 µM unless noted; also: nearly all actives have a fitted effect of over 60% in size
# [3] = Primary qHTS for Vero E6 cytotoxicity: counterscreen for inhibitors of SARS-S pseudo-typed particle cell entry (AID 1479150); details: outcome: dose series up to 57.1 µM unless noted
# [4] = Cytotoxicity counterscreen for inhibitors of SARS-CoV-2 cell entry (AID 1645845); details: outcome: dose series up to 57.1 µM unless noted; also: nearly all actives have a fitted effect of over 50% in size
# In short: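 Expi293F/hACE2 cells seeded overnight; cpd pin-transferred in DMSO, 1 h preincubation, + media, 48 h 37 C 5% CO2; ATPLite 1step luminescence; normalized to cells and no cells.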
# [5] = Primary qHTS to identify inhibitors of SARS-CoV-2 cell entry (AID 1645846); details: SARS-CoV-2 pseudovirus cell entry assay, luminescence; activity change, negative = inhibition: at 57.1 µM (top of the series) unless noted; also: nearly all actives have a fitted effect of over 45% in size; also: potency is read from the fitted curve at half-maximal effect
# In short: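 Luminescence readout (Bright-Glo luciferase) 48 h after pseudoparticle addition. HEK293-ACE2 cells, 1500/well; compound pre-incubation 1 h; Normalized to spike PP and bald PP.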
# [6] = target: Glutathione peroxidase 1 (Homo sapiens) (UniProt P07203); test: Primary qHTS Assay for Inhibitors of Recombinant Selenoprotein Glutathione Peroxidase 1 (GPX1) (AID 1845191; active = well fitted inhibition curve with a large enough effect; also: nearly all actives have a fitted effect of over 65% in size)
# Glutathione peroxidase 1 (Homo sapiens), sequence (P07203 whole entry, looked up): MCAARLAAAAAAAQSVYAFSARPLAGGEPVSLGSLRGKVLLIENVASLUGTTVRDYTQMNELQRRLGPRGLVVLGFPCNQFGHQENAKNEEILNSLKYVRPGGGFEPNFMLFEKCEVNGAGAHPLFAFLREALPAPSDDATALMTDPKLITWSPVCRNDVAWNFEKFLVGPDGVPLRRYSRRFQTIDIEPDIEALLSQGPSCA
# In short: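 Recombinant GPX1 (10 nM final) was preincubated with compound for 30 min at room temperature, then reacted with 1 mM GSH, 0.5 mM CHP, 0.5 mM NADPH and 100 nM glutathione reductase; NADPH fluorescence (340/450 nm) was read at 0 and 15 min.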
# [7] = target: Phospholipid hydroperoxide glutathione peroxidase GPX4 (Homo sapiens) (UniProt P36969); test: Primary qHTS Assay for Inhibitors of Recombinant Selenoprotein Glutathione Peroxidase 4 (GPX4) (AID 1845192; active = well fitted inhibition curve with a large enough effect; also: nearly all actives have a fitted effect of over 65% in size)
# Phospholipid hydroperoxide glutathione peroxidase GPX4 (Homo sapiens), sequence (P36969 whole entry, looked up): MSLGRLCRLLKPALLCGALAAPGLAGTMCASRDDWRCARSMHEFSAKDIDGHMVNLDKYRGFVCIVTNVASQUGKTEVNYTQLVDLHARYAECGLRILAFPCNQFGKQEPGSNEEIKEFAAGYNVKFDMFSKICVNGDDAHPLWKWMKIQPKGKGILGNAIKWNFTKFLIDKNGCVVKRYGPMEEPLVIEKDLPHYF
# In short: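 GR-coupled readout: 100 nM GR, 1 mM GSH, 0.5 mM NADPH; NADPH fluorescence (ex 340/em 450 nm) read at t=0 and after 15 min RT. GPX4 200 nM, preincubated 30 min with compound; substrate 0.5 mM CHP.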
smiles,measurement,setting,value
COc1cc(/C=C\C(=O)N2CCN(CC(=O)N3CCCC3)CC2)cc(OC)c1OC,Potency,[1],inactive
same,Potency,[2],inactive
same,Potency,[3],inactive
same,Potency,[4],inactive
same,Potency,[5],inactive
CCCCCCCCCCCCNCCNCCNCC(=O)O,Potency,[1],inactive
same,Potency,[2],inactive
same,Potency,[3],inactive
same,Potency,[4],inactive
same,"activity change, negative = inhibition",[5],-24.3% [at 27.1 µM]
same,Potency,[6],inactive
same,Potency,[7],inactive
CCCCC(CC)COc1ccc(-c2nc(-c3ccc(OC)cc3)nc(-c3ccc(OCC(CC)CCCC)cc3O)n2)c(O)c1 (centres undefined),"activity change, negative = cytotoxicity",[1],-14.4% [at 5.34 µM] (inactive)
same,"activity change, negative = inhibition",[2],-1.24% [at 5.34 µM] (inactive)
same,"activity change, negative = cytotoxicity",[3],-1.62% [at 5.34 µM] (inactive)
same,"activity change, negative = cytotoxicity",[4],-8.22% [at 5.25 µM] (inactive)
same,outcome,[5],inactive [at 5.25 µM]
Cc1ccc([C@@H]2O[C@H](CO)[C@@H](O)[C@H](O)[C@H]2O)cc1Cc1ccc(-c2ccc(F)cc2)s1,Potency,[1],inactive
same,Potency,[2],inactive
same,Potency,[3],inactive
same,Potency,[4],inactive
same,Potency,[5],17.8 µM (active)
CCOC(=O)[C@@H](N)CS,Potency,[1],inactive
same,Potency,[2],inactive
same,Potency,[3],inactive
same,Potency,[4],inactive
same,"activity change, negative = inhibition",[5],-29%
CC(C)N[C@@H]1CCn2c(=O)[nH]c3cccc(c32)[C@H]1O,Potency,[1],inactive
same,Potency,[2],inactive
same,Potency,[3],inactive
same,Potency,[4],inactive
same,Potency,[5],inactive
same,Potency,[6],inactive
same,Potency,[7],inactive
CO[C@@H]1C[C@H](O[C@H]2[C@H](C)[C@H](O[C@@H]3O[C@@H](C)C[C@@H](N(C)C)[C@H]3OC(C)=O)[C@H](C)C[C@]3(CO3)C(=O)[C@H](C)[C@H](OC(C)=O)[C@H](C)[C@H](C)OC(=O)[C@@H]2C)O[C@H](C)[C@H]1OC(C)=O,Potency,[1],inactive
same,Potency,[2],inactive
same,Potency,[3],inactive
same,Potency,[4],inactive
same,"activity change, negative = inhibition",[5],-34.5%
